Our source for the growth values is the supplement of paper PMC9262897, “Low-cost anti-mycobacterial drug discovery using engineered E. coli” (Nature Communications, 2022).

For this assay, the system named is E. coli TESEC Mtb Alr. The experiment in a line: growth (OD600 after 10 h); higher = more growth (less inhibition). The following applies: compound 0.1 mM. As to the method: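 TESEC Mtb Alr E. coli, or the Alr+ wild-type control, in 384-well plates with Prestwick library compounds at 0.1 mM and 1% DMSO, across arabinose induction levels of 1E3 to 1E7 nM. Growth is read as OD600 after 10 h at 37 °C in triplicate biological replicates.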

Where [1] appears, read: arabinose 1000 nM, raw OD600 reference: median of DMSO wells 0.294, cell-free background 0.041.
The mark [2] stands for this setting: arabinose 10000 nM, raw OD600 reference: median of DMSO wells 0.264, cell-free background 0.041.
Setting [3] is: arabinose 100000 nM, raw OD600 reference: median of DMSO wells 0.201, cell-free background 0.041.
Where [4] appears, read: arabinose 1000000 nM, raw OD600 reference: median of DMSO wells 0.193, cell-free background 0.041.
The mark [5] stands for this setting: arabinose 10000000 nM, raw OD600 reference: median of DMSO wells 0.146, cell-free background 0.041.

Where a name gives a salt, the structure may show the parent alone. ± gives the standard deviation of the averaged measurements.

For the molecule `CO/N=C(\C(=O)N[C@@H]1C(=O)N2C(C(=O)O)=C(C[N+]3(C)CCCC3)CS[C@H]12)c1csc(N)n1` [Cefepime hydrochloride], the growth is 0.0381 ± 0.00085 under setting [1]; 0.0472 ± 0.0016 under setting [2]; 0.03857 ± 0.00031 under setting [3]; 0.0612 ± 0.0025 under setting [4]; 0.048 ± 0.00053 under setting [5].
For `CCN(CC)CCOC(=O)C(c1ccccc1)c1ccccc1` [Adiphenine hydrochloride], in that order: 0.309 ± 0.033, 0.252 ± 0.004, 0.168 ± 0.0062, 0.14 ± 0.0034 and 0.142 ± 0.0034.
In the case of `O=C1CCc2cc(OCCCCc3nnnn3C3CCCCC3)ccc2N1` [Cilostazol], the growth under setting [1] was 0.194 ± 0.027; the growth under setting [2] was 0.1826 ± 0.00091; the growth under setting [3] came out at 0.125 ± 0.0036; the growth under setting [4] stood at 0.0688 ± 0.0017; the growth under setting [5] stood at 0.123 ± 0.0057.
With `NNC(=O)c1ccncc1` [Isoniazid], the growth is 0.288 ± 0.006 under setting [1]; 0.275 ± 0.0043 under setting [2]; 0.239 ± 0.052 under setting [3]; 0.186 ± 0.007 under setting [4]; 0.139 ± 0.0028 under setting [5].
Take `O=C1c2ccccc2C(=O)C1c1ccccc1` [Phenindione]: the growth turned out to be 0.298 ± 0.0061 under setting [1]; 0.268 ± 0.011 under setting [2]; 0.197 ± 0.03 under setting [3]; 0.166 ± 0.0028 under setting [4]; 0.147 ± 0.004 under setting [5].
In the case of `O=C1CN2Cc3c(ccc(Cl)c3Cl)N=C2N1` [Anagrelide], the growth came to 0.2815 ± 0.0021 under setting [1]; 0.281 ± 0.0097 under setting [2]; 0.191 ± 0.0049 under setting [3]; 0.209 ± 0.011 under setting [4]; 0.142 ± 0.005 under setting [5].
The corresponding values for `CC(=O)O[C@]1(C(C)=O)CC[C@H]2[C@@H]3C=C(Cl)C4=CC(=O)[C@@H]5C[C@@H]5[C@]4(C)[C@H]3CC[C@@]21C` [Cyproterone acetate] are 0.168 ± 0.0067, 0.125 ± 0.027, 0.122 ± 0.0081, 0.0693 ± 0.0035 and 0.0975 ± 0.0046.
For `Cc1ncc([N+](=O)[O-])n1CC(C)O` (stereo not given) [Secnidazole], in that order: 0.304 ± 0.012, 0.272 ± 0.015, 0.201 ± 0.0071, 0.188 ± 0.0085 and 0.137 ± 0.0015.
